From PubChem BioAssay (NCI)
About 79,000 compounds went through this panel and 15% of them were active in at least one assay; those are over-represented in the sample as a whole. Cut-off read from the data, not from the text of the source: active = growth inhibition above about 70%; inactive = the rest.

Key:
[1] = NCI Yeast Anticancer Drug Screen. Data for the rad50 strain (AID 155);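 note: 0% = growth of vehicle-only cultures of the same strain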; settings: S. cerevisiae rad50 strain growth inhibition; at 50.0 µM; hits give high values
Method in brief: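 Vehicle-treated cultures provide the reference for the growth inhibition reported for compound-exposed, repair-deficient yeast.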

[2] = NCI Yeast Anticancer Drug Screen. Data for the mec2-1 strain (AID 157); settings: S. cerevisiae mec2-1 strain, at 50.0 µM, hits give high values
Method in brief: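 Mutant yeast (mec2-1) grown with compound; growth inhibition relative to vehicle control reported.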

[3] = NCI Yeast Anticancer Drug Screen. Data for the sgs1 mgt1 strain (AID 161);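 note: 0% = growth of cultures given vehicle only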; settings: S. cerevisiae sgs1 mgt1 strain, at 50.0 µM, hits give high values
Method in brief: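 Compounds are added to genetically altered yeast, and growth is compared with cultures given vehicle alone to give percent inhibition.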

[4] = NCI Yeast Anticancer Drug Screen. Data for the cln2 rad14 strain (AID 165);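 note: 0% = growth equal to vehicle treated cultures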; settings: S. cerevisiae cln2 rad14 strain, at 50.0 µM, hits give high values
Method in brief: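 Readout is yeast growth inhibition versus vehicle-treated controls, using a strain with cln2 and rad14 alterations exposed to compound.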

[5] = NCI Yeast Anticancer Drug Screen. Data for the bub3 strain (AID 167); settings: S. cerevisiae bub3 mutant strain, at 50.0 µM, hits give high values
Method in brief: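 Mutant yeast screening strain plus compound; vehicle-treated cultures serve as the 0% inhibition reference.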

[6] = NCI Yeast Anticancer Drug Screen. Data for the mlh1 rad18 strain (AID 175); settings: S. cerevisiae mlh1 rad18 strain growth inhibition; at 50.0 µM; hits give high values
Method in brief: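 Genetically defined yeast (DNA repair-deficient) exposed to compounds; growth inhibition determined relative to vehicle.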

Measured: growth inhibition

N#CCCS(=O)(=O)O
inactive: [1] 29.1% | [2] 21.9% | [3] -6.9% | [4] 1.95% | [5] 15.9% | [6] 13.8%

CNC(=O)O[C@H]1C(=O)O[C@@H]2C[C@H]3C(C)=C(O)C(=O)C[C@]3(C)[C@H]3[C@@H](O)[C@H](O)[C@@]4(C(=O)OC)OC[C@]32[C@@H]14
inactive: [1] 24.9% | [2] 16.4% | [3] 1.95% | [4] 7.3% | [5] 14.9% | [6] 16.9%

NC(=S)N/N=C1\C(=O)NC(=O)C1c1ccccc1 (stereo unspecified)
inactive: [1] 4.75% | [2] 1.4% | [3] 3.45% | [4] 0.45% | [5] 15.6% | [6] 6.95%

COc1cc2nccnc2cc1OC
inactive: [1] 10.1% | [2] 7.05% | [3] 3.35% | [4] -7.45% | [5] 6.55% | [6] 21.2%

O=C(c1ccccc1)c1ccccc1NCC(O)COc1cccc2ccccc12 (stereo unspecified)
inactive: [1] -7.5% | [2] -19.9% | [3] -21.9% | [4] -13.8% | [5] 5.55% | [6] -4.2%

Cn1c(=S)[nH]c2cc(Cl)c(Cl)cc21
inactive: [1] 17.4% | [2] -3.05% | [3] 0.55% | [4] -21.7% | [5] -14.7% | [6] 20.4%

O=C(OC(c1ccccc1)c1ccccc1)c1ccccc1C(=O)c1ccccc1
inactive: [1] -18.6% | [2] -15.1% | [3] -21% | [4] -16.6% | [5] -3.25% | [6] -36.1%

CC1OC(Cc2ccccc2)OC1C (stereo unspecified)
inactive: [1] 12.4% | [2] 13.8% | [3] 16.7% | [4] 0.4% | [5] 12.6% | [6] 9.9%

CN1CCN(CCN2C(=O)c3ccccc3C2=O)CC1
inactive: [1] -12.3% | [2] 2.65% | [3] -10.5% | [4] -15% | [5] -10.8% | [6] -43.8%

O=C1/C(=C/c2ccc(Cl)cc2)COc2ccc(Br)cc21
inactive: [1] 26.1% | [2] 4.85% | [3] -5.1% | [4] 6.7% | [5] 1.8% | [6] -2.45%

N#CC(c1ccccc1)N(C(N)=O)c1ccccc1 (stereo unspecified)
inactive: [1] -3.15% | [2] 8.5% | [3] 8.05% | [4] -2.85% | [5] 6.4% | [6] 4.2%

COc1ccccc1C(=O)N/N=C/c1ccncc1
inactive: [1] -2.85% | [2] 24.5% | [3] 5.7% | [4] -5.7% | [5] 20.2% | [6] 9.8%

CCCCSc1n[nH]c(C2CCC(=O)N2Cc2ccccc2)n1 (stereo unspecified)
inactive: [1] -14.8% | [2] -19.1% | [3] -0.8% | [4] -12.9% | [5] -3.5% | [6] -6%

CC(C)=CCNC(N)=O
inactive: [1] 4.95% | [2] -3.8% | [3] -10.5% | [4] 11% | [5] 7.4% | [6] 2.15%

Cc1cc(=O)[nH]c(NNC(C#N)c2ccc([N+](=O)[O-])cc2)n1 (stereo unspecified)
inactive: [1] -18.5% | [2] 0.35% | [3] -36.1% | [4] -8.8% | [5] -30.6% | [6] -50.9%

COc1ccccc1C(=O)C(CN(C)C)CN(C)C
inactive: [1] -2.5% | [2] -19.2% | [3] 6.65% | [4] 15.3% | [5] -23.3% | [6] 13.7%

CN1c2ccccc2N(C)C2C1N(C)c1ccccc1N2C (stereo unspecified)
inactive: [1] -38.9% | [2] -28.4% | [3] -12.4% | [4] -1.8% | [5] -19.9% | [6] -36.1%

Cc1ccc(C(C)C)cc1NC(=O)/C=C/c1ccccc1
inactive: [1] 10.2% | [2] 36% | [3] 36.6% | [4] -15.2% | [5] 23.9% | [6] 55%

O=C(CCn1[nH]c(=O)c(Cl)c(Cl)c1=O)NNC(=O)C[n+]1ccccc1
inactive: [1] -4.2% | [2] -8.9% | [3] -28.3% | [4] 34.2% | [5] -7.05% | [6] -25.1%

COCCCC(NC(=O)C(CC(C)C)NC(=O)OCc1ccc(OC)cc1)C(=O)OC (stereo unspecified)
inactive: [1] -9.6% | [2] -12.9% | [3] -2.25% | [4] 6.6% | [5] -9.1% | [6] 7.8%

CC(C)(c1ccccc1)c1ccc(Oc2ccc(C#N)c(C#N)c2)cc1
inactive: [1] -27.2% | [2] -7.6% | [3] -14% | [4] 3.3% | [5] -35.8% | [6] -21.6%
